Measured values from article PMC4336329 (PLoS ONE, 2015).
Hit rate of the full screen: of about 310,000 compounds, about 14,000 (4.5%) showed an effect of 50% or more. Effects have a minus sign here. The list comes from a sample in which strong results are over-represented; it also holds similar structures and randomly drawn compounds.

Molecular target: human ether-à-go-go-related gene (hERG) potassium channel (human, UniProt Q12809)
Assay: primary screen, population patch clamp on CHO cells stably expressing hERG; higher = less effect of the substance
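Further: peak tail current of the secondary pulse compared with the same well before compound.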

human ether-à-go-go-related gene (hERG) potassium channel, sequence (Q12809 whole entry, looked up): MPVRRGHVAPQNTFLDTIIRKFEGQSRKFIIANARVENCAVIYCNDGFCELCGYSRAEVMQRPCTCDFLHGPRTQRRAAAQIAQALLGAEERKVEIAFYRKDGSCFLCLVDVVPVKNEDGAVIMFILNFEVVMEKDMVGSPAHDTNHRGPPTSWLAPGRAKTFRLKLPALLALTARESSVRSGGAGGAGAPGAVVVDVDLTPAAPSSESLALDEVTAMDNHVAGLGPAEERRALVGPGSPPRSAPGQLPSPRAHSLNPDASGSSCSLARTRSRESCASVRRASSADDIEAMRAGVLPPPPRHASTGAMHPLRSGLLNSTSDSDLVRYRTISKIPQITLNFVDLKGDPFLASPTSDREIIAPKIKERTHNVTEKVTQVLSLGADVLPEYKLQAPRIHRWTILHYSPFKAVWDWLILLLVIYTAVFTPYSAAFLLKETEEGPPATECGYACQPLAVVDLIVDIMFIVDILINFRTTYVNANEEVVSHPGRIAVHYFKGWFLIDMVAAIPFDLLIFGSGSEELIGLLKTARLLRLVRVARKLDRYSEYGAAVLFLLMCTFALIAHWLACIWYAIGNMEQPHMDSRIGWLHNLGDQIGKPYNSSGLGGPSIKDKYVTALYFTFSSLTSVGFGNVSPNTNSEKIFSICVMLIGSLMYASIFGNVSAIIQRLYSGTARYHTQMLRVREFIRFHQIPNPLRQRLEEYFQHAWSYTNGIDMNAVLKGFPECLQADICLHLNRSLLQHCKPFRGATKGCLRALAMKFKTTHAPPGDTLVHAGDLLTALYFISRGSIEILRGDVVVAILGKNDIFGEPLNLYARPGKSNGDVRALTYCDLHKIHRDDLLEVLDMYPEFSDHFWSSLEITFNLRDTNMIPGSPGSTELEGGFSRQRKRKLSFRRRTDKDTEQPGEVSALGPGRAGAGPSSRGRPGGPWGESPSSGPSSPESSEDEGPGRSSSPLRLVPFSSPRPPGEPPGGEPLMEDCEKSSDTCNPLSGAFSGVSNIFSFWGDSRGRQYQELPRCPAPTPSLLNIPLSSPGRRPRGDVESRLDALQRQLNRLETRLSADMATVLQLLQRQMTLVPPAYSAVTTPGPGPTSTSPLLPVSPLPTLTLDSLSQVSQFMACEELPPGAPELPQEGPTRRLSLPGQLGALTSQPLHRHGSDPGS

Row | Compound | hERG current change (%, negative = inhibition) at 10uM
1 | CSCc1ccc(C(=O)N2CCCC(Nc3ccc(F)cc3)C2)o1 (stereo not shown) | -18.7%
2 | CCOc1ccc(S(=O)(=O)N2CCN(CC)CC2)cc1NC(=O)c1ccccc1F | -16.6%
3 | COc1ccc(OC)c(CNC(=O)Cn2nc(C)c3c(C)n(-c4ccc(C)cc4)nc3c2=O)c1 | 3.27%
4 | Cn1cncc1COC(=O)c1ccc(Cl)cc1 | 5.21%
5 | COc1c(S(=O)(=O)NCCN2CCOCC2)ccc(Cl)c1Cl | -16.3%
6 | CC1(C)CC(O)CC(C)(C)N1CC(O)COCCOc1ccc(Br)cc1 (stereo not shown) | -42.4%
7 | COc1ccccc1OCCNCC(O)COc1cccc2[nH]c3ccccc3c12 (stereo not shown) | -65.6%
8 | O=C(NCCCN1CCOCC1)C1CC(=O)N(c2ccccc2)C1 (stereo not shown) | 12.1%
9 | CC(C)OCCCn1c(=NC(=O)c2cccs2)c(C#N)cc2c(=O)n3ccccc3nc21 | -77.6%
10 | Cc1c(CN2CCc3c([nH]c4ccccc34)C2CC(C)C)cnn1C (stereo not shown) | -36%
11 | CCO[C@@H]1OC(C(=O)O)=C[C@H](c2coc3ccccc3c2=O)[C@H]1CCCO | 18.9%
12 | Br.COc1cccc(C(=O)CN2C3=NCCCN3c3ccccc32)c1 | -68.1%
13 | O=C(CSc1nc(=O)n2ccccc2n1)N1N=C(c2cccs2)CC1c1ccc(F)cc1 (stereo not shown) | -52.2%
14 | Cc1cccc(Nc2ncnc3ccccc23)c1.Cl | -5.93%
15 | Cc1csc(C(C#N)C(=O)c2cc3ccccc3o2)n1 (stereo not shown) | -7.89%
16 | CS(=O)(=O)Nc1ccc(C(=O)NCCSCc2c(F)cccc2Cl)cc1 | -57.7%
17 | CCCCNC(=S)NC(=O)c1ccc(Cl)cc1Cl | 22.7%
18 | O=C(CSc1nc2ccccc2s1)N1N=C(c2cccs2)CC1c1ccc(F)cc1 (stereo not shown) | 0.782%
19 | CCCS(=O)(=O)c1nc(S(=O)(=O)c2ccc(C)cc2)c(NCCCn2ccnc2)s1 | -29.6%
20 | CCOC(=O)c1cccc(Nc2ncnc3ccccc23)c1.Cl | -24.9%
21 | Cc1cc(C(=O)N/N=C2\CCCC(C)C2)n[nH]1 (stereo not shown) | 11%

Row | Compound | hERG current change (%, negative = inhibition) at 10uM
22 | Cc1ccc(-c2nn(-c3ccccc3)cc2CNCc2ccccc2)cc1.Cl | 7.42%
23 | Cn1c(=O)c2c(SCC(=O)N3CCOCC3)nc(-c3ccccc3F)nc2n(C)c1=O | -8.27%
24 | COc1cc2c(C(=O)N3CCOCC3)c(CSc3ccccc3)n(C)c2cc1Br | -6.35%
25 | CC(=O)Nc1ccc(C(=O)CSc2ncn(-c3ccccc3)n2)cc1 | 5.72%
26 | Cc1ncc(CN2CCC(C(=O)Nc3cccc(-c4cscn4)c3)CC2)cn1 | -11.9%
27 | CCN(CC)CC(=O)N1CCCC(C(=O)c2ccccc2OC)C1 (stereo not shown) | -10.3%
28 | Cc1cc2ncn(C(=O)N3CCCCC3)c2cc1C | 3.24%
29 | Clc1cccc(CN2CCC(Cc3ccccc3)CC2)c1 | -27.9%
30 | Cl.OC(COc1ccc(OCC(O)CN2CCCCCC2)cc1)CN1CCCCCC1 (stereo not shown) | 9.75%
31 | CC(C)n1c(SCC(=O)N2CCN(C)CC2)nc2c1c(=O)n(C)c(=O)n2C | 2.15%
32 | O=C(OC(C(=O)NCc1cccs1)c1ccccc1F)c1ccco1 (stereo not shown) | 20.5%
33 | COc1ccc(N2CCN(C(=O)c3cccc(Br)c3)CC2)c([N+](=O)[O-])c1 | -87.1%
34 | COCCN(CCOC)C(=O)c1cc2sc3ccccc3c2s1 | -70.6%
35 | COc1ccccc1CN1CCCC(N2CCN(c3ccccc3OC)CC2)C1 (stereo not shown) | -11.9%
36 | O=C(Cc1cccs1)NNC(=S)NC(=O)c1ccc(F)c(F)c1 | 12.2%
37 | CCOC(=O)Cn1c(=O)c2c(nc(N3CCCCC3)n2Cc2ccccc2)n(C)c1=O | -40.4%
38 | COc1ccc(OC)c(/C=C/C(=O)OCC(=O)NCc2cccs2)c1 | 17.8%
39 | COc1ccc(-n2nc3c(N4CCC(C(=O)N5CCCCCC5)CC4)nnc(C)c3c2C)cc1 | -53.7%
40 | Cc1ccccc1NC(=O)COc1coc(CN2CCN(c3ccccc3)CC2)cc1=O | -21.1%
41 | c1ccc2c3c([nH]c2c1)-c1[nH]ncc1CC3 | 1.38%
42 | Cc1ccc(S(=O)(=O)N2CCOCC2)cc1NC(=O)C1=NN(c2ccccc2)C(=O)CC1 | -18%

Row | Compound | hERG current change (%, negative = inhibition) at 10uM
43 | COc1ccccc1NC(=O)Cn1c([N+](=O)[O-])cnc1C | 11%
44 | CC(O)CNc1nc2c(c(=O)n(C)c(=O)n2C)n1Cc1cccc(C(F)(F)F)c1 (stereo not shown) | -12.9%
45 | O=C(CSc1nc2c(c(=O)n1-c1ccc(Cl)cc1)SCC2)NCC1CCCO1 (stereo not shown) | -34.5%
46 | COc1cccc(OC)c1OCCCCN1CCC(Cc2ccccc2)CC1.O=C(O)C(=O)O | -81.9%
47 | COc1ccc(CN(C)C(C)C(=O)N(C)CC(=O)Nc2ccc(C)cc2)cc1F (stereo not shown) | -57.1%
48 | Cc1ccc(OCC(=O)N(C)CC(=O)Nc2ccc(F)cc2)c([N+](=O)[O-])n1 | -24.2%
49 | O=C(Nc1ccnn1C1CCN(Cc2cccnc2)CC1)c1ccccc1Cl | -37.1%
50 | O=[N+]([O-])c1ccc(S(=O)(=O)NCC(c2cccnc2)N2CCc3ccccc3C2)cc1 (stereo not shown) | -35.6%
51 | Cc1ccc(NC(=O)CCNC(=O)c2ccc([N+](=O)[O-])cc2)cc1S(=O)(=O)N1CCOCC1 | -47.4%
52 | O=C(CSc1ncnc2ccccc12)NCC(=O)c1ccccc1 | 1.57%
53 | Cc1ccnc(SCCn2c(N3CCN(c4ccccc4)CC3)nc3c2c(=O)[nH]c(=O)n3C)n1 | -17.3%
54 | Cn1c(C(O)c2ccc3c(c2)OCO3)nc2ccccc21 (stereo not shown) | 5.63%
55 | CCOC(=O)c1nn(-c2ccc(F)cc2)c(=O)cc1OCC(=O)N1CCN(c2ccccc2)CC1 | -15.6%
56 | O=C(c1ccc(Cn2c(=O)[nH]c3ccccc3c2=O)cc1)N1CCN(c2ccccn2)CC1 | 0.196%
57 | CCC1CCc2sc(C(=O)NCC(c3ccc(OC)cc3)N3CCCC3)cc2C1 (stereo not shown) | -71%
58 | CCCCCC(=O)NNC(=O)c1c(O)c2ccccc2n(CC)c1=O | -13.5%
59 | CN(C)CCNc1nc2c(c(=O)[nH]c(=O)n2C)n1CCOc1ccccc1 | -5.88%
60 | CCOCCn1c(=O)c2c(nc3n2CC(C)CN3Cc2ccccc2)n(C)c1=O (stereo not shown) | -49.5%
61 | C(=C\c1ccccc1)/CSc1nnc(-c2ccccn2)n1Cc1ccco1 | -50.9%
